From ChEMBL document CHEMBL1201862, “PubChem BioAssay data set” (2004)
The whole screen tested about 53,000 sequences, of which about 5,500 (10%) were called active. No stated cut-off is given here; in the data, active = GI50 up to about 1.1 µM and inactive = higher. The sample as a whole holds a higher share of actives than the screen did. Entries with a potency or affinity are not part of this list.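 Values below derive from 48-hour exposures of cells grown in 96-well plates, with endpoints linearly interpolated between the two concentrations bracketing the appropriate inhibition level. At the GI50, growth is halved.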

tested on: HL-60; test: NCI tumour cell line growth inhibition, 48 h

Substance	GI50 [nM]
ACRIFLAVINE HYDROCHLORIDE, CHEMBL5219995	333
cis-Bis[[(trimethylsilyl)methyl]amino]tetrachloroplatinum(IV), CHEMBL2146191	1760
[Bis(aminomethyl)dimethylsilane]tetrachloroplatinum(IV), CHEMBL2146190	248
[Bis(aminomethyl)ethylmethylsilane]tetrachloroplatinum(IV), CHEMBL2146192	156
[Bis(aminomethyl)tetramethylenesilane]tetrachloropaltinum(IV), CHEMBL2146189	115
CISPLATIN, CHEMBL11359	542
[Bis(aminomethyl)dimethylsilane]dichloroplatinum (II), CHEMBL2146201	1300
[Bis(aminomethyl)tetramethylenesilane]dichloropaltinum(II), CHEMBL2146205	1570
[Bis(aminomethyl)diethylsilane]tetrachloroplatinum(IV), CHEMBL2146203	91.2
[Bis(aminomethyl)pentamethylenesilane]tetrachloropaltinum(IV), CHEMBL2146204	56.6
mu-(1,7-nanodiamine-N,N')bis-(cis-aminedichloroplatimum (II)), CHEMBL2146215	1640
[Bis(aminomethyl)pentamethylenesilane]dichloropaltinum(II), CHEMBL2146202	51.3
